Experiment [1] is described as follows: NCI Yeast Anticancer Drug Screen. Data for the rad50 strain (AID 155).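 Note: 0% = growth of vehicle-only cultures of the same strain.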 The note with it: S. cerevisiae rad50 strain growth inhibition; at 50.0 µM; active compounds read high. The method in brief: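 Relative growth inhibition (compound vs vehicle) was measured in yeast with a defined repair-gene alteration.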
Experiment [2] is described as follows: NCI Yeast Anticancer Drug Screen. Data for the mec2-1 strain (AID 157). The note with it: S. cerevisiae mec2-1 strain, at 50.0 µM, active compounds read high. The method in brief:
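mec2-1 yeast strain, carrying an alteration in DNA damage repair or cell cycle control, was exposed to compounds; growth inhibition was measured relative to vehicle-treated controls.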

Experiment [3] can be described thus: NCI Yeast Anticancer Drug Screen. Data for the sgs1 mgt1 strain (AID 161).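 Note: 0% = growth of cultures given vehicle only.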 The note with it: S. cerevisiae sgs1 mgt1 strain, at 50.0 µM, active compounds read high. The method in brief:
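Percent growth inhibition was derived by comparing compound-exposed mutant yeast with vehicle-exposed cultures. The strain carries alterations in DNA damage repair.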

A short description of experiment [4]: NCI Yeast Anticancer Drug Screen. Data for the cln2 rad14 strain (AID 165).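 Note: 0% = growth equal to vehicle treated cultures.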 The note with it: S. cerevisiae cln2 rad14 strain, at 50.0 µM, active compounds read high. In outline: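 Yeast carrying cln2 and rad14 alterations (cell cycle control and DNA damage repair) were exposed to compounds. Growth inhibition was measured against vehicle-treated controls.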
Experiment [5] in a line: NCI Yeast Anticancer Drug Screen. Data for the bub3 strain (AID 167). The note with it: S. cerevisiae bub3 mutant strain, at 50.0 µM, active compounds read high. In outline:
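Screening used yeast with an engineered genetic alteration affecting cell cycle control. Compound-exposed cultures were compared with vehicle cultures, and reduced growth was taken as inhibition.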

A short description of experiment [6]: NCI Yeast Anticancer Drug Screen. Data for the mlh1 rad18 strain (AID 175). The note with it: S. cerevisiae mlh1 rad18 strain growth inhibition; at 50.0 µM; active compounds read high. The method in brief:
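Growth inhibition of the yeast strain was measured after compound exposure and expressed relative to vehicle-treated controls. The strain carries defined defects in DNA damage repair.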

Molecules are shown by their SMILES. This is part of a sample that, as a whole, favours compounds with a hit. Of some 79,000 tested, about 15% had one in any assay. Unmarked numbers belong to inactive results. The source made the active and inactive calls. Cut-off read from the data, not from the text of the source: active = growth inhibition above about 70%; inactive = the rest.

Consider `COC(=O)C(C(=O)C(=O)Nc1cccc(O)c1)c1nc2ccc(Cl)cc2[nH]c1=O` (stereo unspecified), for which the growth inhibition was -19% in experiment [1]; -3.95% in experiment [2]; -41.3% in experiment [3]; 2.55% in experiment [4]; -8.65% in experiment [5]; -13.9% in experiment [6].

Turning to `O=c1[nH]nc(-c2ccc3c(c2)Cc2ccccc2-3)c2ccccc12`, the growth inhibition is 12.8% in experiment [1]; -0.15% in experiment [2]; -23.9% in experiment [3]; -1.95% in experiment [4]; 10.3% in experiment [5]; 17.5% in experiment [6].

In the case of `CN(C)c1nc(Cl)cc2nc(Cl)cn12`, the growth inhibition is 0.25% in experiment [1]; 5.7% in experiment [2]; 2.5% in experiment [3]; -0.35% in experiment [4]; -8.15% in experiment [5]; 0.5% in experiment [6].

In the case of `CSC(=S)n1nc(-c2ccccc2)c(N=Nc2cccc(Cl)c2Cl)c1-c1ccccc1`, the growth inhibition in experiment [1] was 90.2% (active); in experiment [2], 95.5% (active); in experiment [3] it was 94% (active); in experiment [4] it was 94.5% (active); in experiment [5], 93% (active); in experiment [6], 95.2% (active).

As to `N#Cc1sc2c(c1OC(=O)c1ccccc1)c(=O)n(-c1ccccc1)c(=S)n2-c1ccccc1`, the growth inhibition in experiment [1] was -2.65%; in experiment [2], 10.8%; in experiment [3] it was 3.45%; in experiment [4] it was -12.4%; in experiment [5] it was -5.95%; in experiment [6], 18%.

Take `O=C1CC(c2ccc(Cl)cc2)C(=O)O1` (stereo unspecified): the growth inhibition in experiment [1] is -10.5%; in experiment [2] it was 12%; in experiment [3], 1.6%; in experiment [4], 3.2%; in experiment [5] it was -23.4%; in experiment [6], -15.1%.

As for `O=C1c2ccccc2CC12CCC1(CC2)OCCO1`, the growth inhibition is -14% in experiment [1]; -1% in experiment [2]; 3.55% in experiment [3]; 26.6% in experiment [4]; -12.5% in experiment [5]; -23.6% in experiment [6].

In the case of `Cn1c(NCCN2CCCCC2)c(C(=O)/C=C/c2ccccc2)c(=O)n(C)c1=O`, the growth inhibition in experiment [1] is 15.3%; in experiment [2], 19.4%; in experiment [3], 8.65%; in experiment [4], 17.6%; in experiment [5], -1.5%; in experiment [6] it was 20.8%.

With `O=C(CCc1ccccc1)NC(=S)Nc1cc(C(F)(F)F)ccc1Cl`, the growth inhibition is 13.2% in experiment [1]; 14.2% in experiment [2]; 33.5% in experiment [3]; -41.8% in experiment [4]; -8% in experiment [5]; 34.9% in experiment [6].

Turning to `Cc1ccc(C2SC(N)=Nc3c2c(C)nn3C(=O)c2ccccc2O)cc1` (stereo unspecified), the growth inhibition was 8.65% in experiment [1]; 16.4% in experiment [2]; 34.9% in experiment [3]; 5.65% in experiment [4]; 10.2% in experiment [5]; 12.7% in experiment [6].

As for `Cc1c(Cl)cccc1NC(=O)C1CC(Br)C(Br)CC1C(=O)O` (stereo unspecified), the growth inhibition in experiment [1] was 1.5%; in experiment [2] it was 6.7%; in experiment [3], 1.5%; in experiment [4], -48.5%; in experiment [5] it was 9.35%; in experiment [6], 31.3%.

For `C/C(=N/O)C1CC(C)([N+](=O)[O-])CCC1(C)O` (stereo unspecified), the growth inhibition in experiment [1] was -8.15%; in experiment [2], -13.6%; in experiment [3] it was -19.2%; in experiment [4] it was -8.5%; in experiment [5], 5.45%; in experiment [6] it was 5.65%.

As for `CCCCCC(=O)C(C)C1(C(=O)OC)NC(=S)NC(=O)C1C#N` (stereo unspecified), the growth inhibition was 16.8% in experiment [1]; 14.8% in experiment [2]; 13.1% in experiment [3]; 12.4% in experiment [4]; -1.9% in experiment [5]; 17.4% in experiment [6].

For the compound `CCOC(=O)c1[nH]n(-c2ccccc2)c(=O)c1/C=N/C(=S)Nc1ccccc1`, the growth inhibition is -22.3% in experiment [1]; -10.6% in experiment [2]; -16.6% in experiment [3]; -11.8% in experiment [4]; -21.3% in experiment [5]; -7.85% in experiment [6].

Take `COC(=O)C(C)Oc1ccc(O)cc1` (stereo unspecified): the growth inhibition is 21.7% in experiment [1]; -3% in experiment [2]; 5% in experiment [3]; 7.7% in experiment [4]; 19.7% in experiment [5]; 10.4% in experiment [6].

Consider `O=C(O)/C=C\c1cccc([N+](=O)[O-])c1`, for which the growth inhibition in experiment [1] was 11.9%; in experiment [2] it was -16.4%; in experiment [3], 7.4%; in experiment [4], 22.3%; in experiment [5] it was 27.6%; in experiment [6] it was -14.8%.

On to `CCCC(=O)OCC(C)(C)CC(C)C`, for which the growth inhibition in experiment [1] is -9.55%; in experiment [2], -57.9%; in experiment [3], -10.5%; in experiment [4] it was -5.55%; in experiment [5] it was -14.5%; in experiment [6] it was -24.4%.

Regarding `Cc1cc(S(=O)(=O)Nc2nc(N)nc(N3CCCCC3)n2)c(S)cc1Cl`, the growth inhibition in experiment [1] was -0.3%; in experiment [2], -11.7%; in experiment [3], -13%; in experiment [4], -7.15%; in experiment [5], -5.2%; in experiment [6], 5.35%.

Turning to `N#C/C(C(N)=O)=C1\CCCc2sccc21`, the growth inhibition was -13.3% in experiment [1]; 5.9% in experiment [2]; -6.3% in experiment [3]; -30.1% in experiment [4]; -4.75% in experiment [5]; 3.4% in experiment [6].

Take `CCC(=O)N(C)c1ccccc1`: the growth inhibition in experiment [1] is 22.4%; in experiment [2], 6.3%; in experiment [3], 0.75%; in experiment [4], 12.2%; in experiment [5], -0.35%; in experiment [6] it was -23.4%.

Take `c1ccc(C(NC2=NCCO2)C2CC2)cc1` (stereo unspecified): the growth inhibition in experiment [1] was -12.8%; in experiment [2], -18.4%; in experiment [3], -9.1%; in experiment [4], 23.3%; in experiment [5], -9.55%; in experiment [6] it was -54.9%.
